Source: the supplement of paper PMC6555819

Columns and labels:
Assay in all cases: PBM binding z-score (relative to random genomic background probes); higher = stronger binding; sequences stand for … in GC…GCGATTGACAGCGTAGAATGAAGG
[1] = system: FXR:RXRa (NR concentration 270 nM, RXRa partner concentration 90 nM)
Outline: (§1)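 Regression normalization was applied to scanned fluorescence from custom Agilent 4×180K protein-binding microarrays. Before scanning, arrays were incubated 1 h with ligand-free nuclear receptor dimers, and binding was detected with antibodies against each partner (one per run). Binding z-scores use the random background probes as reference.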

[2] = system: LXRa:RXRa (NR concentration 270 nM, RXRa partner concentration 90 nM)
Outline: as §1

[3] = system: LXRa homodimer (NR concentration 270 nM)
Outline: as §1

[4] = system: LXRb:RXRa (NR concentration 270 nM, RXRa partner concentration 90 nM)
Outline: as §1

[5] = system: LXRb homodimer (NR concentration 270 nM)
Outline: as §1

[6] = system: PPARa:RXRa (NR concentration 270 nM, RXRa partner concentration 90 nM)
Outline: as §1

[7] = system: PPARg:RXRa (NR concentration 180 nM, RXRa partner concentration 90 nM)
Outline: as §1

[8] = system: PPARg:RXRa 270nM:90nM, anti-RXR (NR concentration 270 nM, RXRa partner concentration 90 nM)
Outline: as §1

[9] = system: PPARg:RXRa 30nM:10nM, anti-RXR (NR concentration 30 nM, RXRa partner concentration 10 nM)
Outline: as §1

[10] = system: PPARg:RXRa 90nM:30nM, anti-RXR (NR concentration 90 nM, RXRa partner concentration 30 nM)
Outline: as §1

[11] = system: PPARg:RXRa DBDmut IVT, anti-RXR (DBD mutation: RXRa K156A/R161A, NR concentration 270 nM, RXRa partner concentration 90 nM)
Outline: as §1

[12] = system: PPARg:RXRa IVT, anti-PPARg (NR concentration 270 nM, RXRa partner concentration 90 nM)
Outline: as §1

[13] = system: PPARg DBDmut:RXRa IVT, anti-PPARg (DBD mutation: PPARg1 K132A/R137A, NR concentration 270 nM, RXRa partner concentration 90 nM)
Outline: as §1

[14] = system: PPARg DBDmut IVT, anti-PPARg (DBD mutation: PPARg1 K132A/R137A, NR concentration 270 nM)
Outline: as §1

[15] = system: PPARg homodimer (NR concentration 180 nM)
Outline: as §1

[16] = system: PXR:RXRa (NR concentration 270 nM, RXRa partner concentration 90 nM)
Outline: as §1

[17] = system: PXR homodimer (NR concentration 270 nM)
Outline: as §1

[18] = system: RARa:RXR (NR concentration 270 nM, RXRa partner concentration 90 nM)
Outline: as §1

[19] = system: RARa homodimer (NR concentration 270 nM)
Outline: as §1

[20] = system: RARb:RXRa (NR concentration 270 nM, RXRa partner concentration 90 nM)
Outline: as §1

| Sequence | PBM binding z-score [1] | PBM binding z-score [2] | PBM binding z-score [3] | PBM binding z-score [4] | PBM binding z-score [5] | PBM binding z-score [6] | PBM binding z-score [7] | PBM binding z-score [8] | PBM binding z-score [9] | PBM binding z-score [10] | PBM binding z-score [11] | PBM binding z-score [12] | PBM binding z-score [13] | PBM binding z-score [14] | PBM binding z-score [15] | PBM binding z-score [16] | PBM binding z-score [17] | PBM binding z-score [18] | PBM binding z-score [19] | PBM binding z-score [20] |
| --- | --- | --- | --- | --- | --- | --- | --- | --- | --- | --- | --- | --- | --- | --- | --- | --- | --- | --- | --- | --- |
| ATCTCTAGGTAAAGTTCGGTGAAAGATCGATAGA | 0.889 | 1.94 | 0.491 | 0.602 | 0.935 | 1.22 | 1.55 | 2.48 | 1.27 | 2.34 | 2.6 | 2.15 | 1.46 | 1.56 | 0.996 | 0.633 | 0.941 | 0.644 | 1.22 | 0.896 |
| TCTTGTAGATCAACAGGACGTTAAGAAAGATCGA | 0.291 | 0.413 | -0.398 | 0.173 | -0.226 | 0.653 | 0.338 | 1.62 | 2.86 | 2.27 | 1.79 | 0.305 | 0.99 | 0.998 | 0.259 | 0.135 | -0.241 | 0.574 | 0.262 | -0.11 |
| GCTTGTAGATCAAGGTTAAGAATGACTAAGCTAA | 0.096 | 0.324 | -0.618 | 0.368 | -0.604 | 1.37 | 1.3 | 1.95 | 0.416 | 1.72 | 1.74 | 0.924 | 0.367 | 0.28 | -0.624 | 0.546 | -0.428 | 0.94 | -0.617 | 0.932 |
| CCTGCTCGGTCATGGTCAGCTAATCTACAGTATG | 0.209 | 0.33 | 0.0504 | -0.0325 | -0.00908 | 0.0849 | 0.0527 | -0.261 | -0.454 | -0.32 | 0.829 | 0.464 | -0.762 | -0.953 | -0.491 | -0.351 | -0.822 | -0.293 | -0.596 | 2.46 |
